About 2,000 (36%) of roughly 5,500 compounds were called active. Not shown: some 18% with an inconclusive outcome. No stated cut-off is given here; in the data, active means normalized growth mostly below about 0.91 (no sharp cut-off); inconclusive means no clear call, values can overlap the other calls; inactive means mostly above about 0.92. The list shows a part of the results.
Experiment: chemical genetic growth profiling, strain panel (AID 1159580);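 further: tested at 20 µM; growth read once vehicle control cultures reached saturation at 30 °C; 1 = growth at the plate median or of vehicle wells; lower values mean less growth of the strain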
Details: S. cerevisiae deletion strains, growth OD
[1] = locus YAR019C, strain CDC15, hits give low values
[2] = locus YBL105C, strain PKC1, hits give low values
[3] = locus YBR135W, strain CKS1, hits give low values
[4] = locus YBR136W, strain MEC1, hits give low values
[5] = locus YBR160W, strain CDC28, hits give low values
[6] = locus YDL017W, strain CDC7, hits give low values
[7] = locus YDL028C, strain MPS1, hits give low values
[8] = locus YDL101C, strain DUN1, hits give low values
[9] = locus YDL108W, strain KIN28, hits give low values
[10] = locus YDL132W, strain cdc53, hits give low values
[11] = locus YDL214C, strain PRR2, hits give low values
[12] = locus YDR052C, strain DBF4, hits give low values
[13] = locus YDR054C, strain cdc34, hits give low values
[14] = locus YDR226W, strain ADK1, hits give low values
[15] = locus YDR477W, strain SNF1, hits give low values
[16] = locus YER123W, strain YCK3, hits give low values
[17] = locus YER133W, strain GLC7, hits give low values
[18] = locus YFL009W, strain cdc4, hits give low values
[19] = locus YFL029C, strain CAK1, hits give low values
[20] = locus YFR003C, strain YPI1, hits give low values
[21] = locus YFR019W, strain FAB1, hits give low values
[22] = locus YFR028C, strain CDC14, hits give low values
[23] = locus YGR040W, strain KSS1, hits give low values
[24] = locus YGR052W, strain FMP48, hits give low values
[25] = locus YGR092W, strain DBF2, hits give low values
[26] = locus YHR030C, strain SLT2, hits give low values
[27] = locus YHR079C, strain IRE1, hits give low values
[28] = locus YHR082C, strain KSP1, hits give low values
[29] = locus YHR205W, strain SCH9, hits give low values
[30] = locus YIL147C, strain SLN1, hits give low values
[31] = locus YJL095W, strain BCK1, hits give low values
[32] = locus YJL128C, strain PBS2, hits give low values
[33] = locus YJL157C, strain FAR1, hits give low values
[34] = locus YJR016C, strain ILV3, hits give low values
[35] = locus YJR066W, strain TOR1 (second series), hits give low values
[36] = locus YJR066W, strain TOR1, hits give low values
[37] = locus YKL048C, strain ELM1, hits give low values
[38] = locus YKL067W, strain YNK1, hits give low values
[39] = locus YKL101W, strain HSL1, hits give low values
[40] = locus YKL193C, strain SDS22, hits give low values
[41] = locus YKL203C, strain TOR2, hits give low values
[42] = locus YLR113W, strain HOG1, hits give low values
[43] = locus YLR133W, strain CKI1, hits give low values
[44] = locus YLR403W, strain SFP1, hits give low values
[45] = locus YML070W, strain DAK1, hits give low values
[46] = locus YMR001C, strain CDC5, hits give low values
[47] = locus YMR205C, strain PFK2 (second series), hits give low values
[48] = locus YMR277W, strain FCP1, hits give low values
[49] = locus YNL006W, strain LST8, hits give low values
[50] = locus YNL020C, strain ARK1, hits give low values
[51] = locus YNL161W, strain CBK1, hits give low values
[52] = locus YNL183C, strain NPR1, hits give low values
[53] = locus YNL207W, strain RIO2, hits give low values
[54] = locus YNL222W, strain SSU72, hits give low values
[55] = locus YNL307C, strain MCK1 (second series), hits give low values
[56] = locus YOL078W, strain AVO1, hits give low values
[57] = locus YOL136C, strain PFK27, hits give low values
[58] = locus YOR061W, strain CKA2, hits give low values
[59] = locus YOR119C, strain RIO1, hits give low values
[60] = locus YOR231W, strain MKK1, hits give low values
[61] = locus YOR329C, strain SCD5, hits give low values
[62] = locus YPL031C, strain PHO85, hits give low values
[63] = locus YPL153C, strain RAD53, hits give low values
[64] = locus YPL204W, strain HRR25, hits give low values
[65] = locus YPL209C, strain IPL1, hits give low values
[66] = locus YPL256C, strain CLN2, hits give low values
[67] = locus YPR025C, strain CCL1, hits give low values
[68] = locus YPR106W, strain ISR1, hits give low values
[69] = locus YPR111W, strain DBF20, hits give low values
[70] = strain NNK1, hits give low values
[71] = strain TSCII, hits give low values

Measured: normalized growth

Cc1cc(C(=O)O/N=C(/N)CSc2ncccc2C(F)(F)F)no1
active: [42] 0.789 | [66] 0.824
inactive: [1] 0.997 | [2] 0.993 | [3] 0.994 | [4] 0.992 | [5] 0.988 | [6] 0.995 | [7] 0.993 | [8] 1.01 | [9] 0.996 | [10] 0.99 | [11] 0.999 | [12] 0.998 | [13] 0.989 | [14] 0.991 | [15] 1 | [16] 1.01 | [17] 1.01 | [18] 0.999 | [19] 0.998 | [20] 0.993 | [21] 1 | [22] 0.994 | [23] 1.02 | [24] 0.995 | [25] 1.02 | [26] 0.957 | [27] 0.772 | [28] 1.17 | [29] 1 | [30] 0.991 | [31] 0.841 | [32] 0.983 | [33] 1.01 | [34] 0.997 | [35] 1 | [36] 1.14 | [37] 1.01 | [38] 0.993 | [39] 1 | [40] 0.989 | [41] 1.08 | [43] 1.01 | [44] 1.02 | [45] 0.995 | [46] 0.997 | [47] 1.02 | [48] 0.994 | [49] 0.999 | [50] 1.01 | [51] 0.996 | [52] 0.933 | [53] 0.997 | [54] 0.978 | [55] 1.01 | [56] 0.998 | [57] 1.01 | [58] 1.02 | [59] 1.04 | [60] 0.792 | [61] 0.995 | [62] 1 | [63] 0.997 | [64] 1.01 | [65] 0.992 | [67] 0.999 | [68] 0.997 | [69] 0.993 | [70] 1.01 | [71] 0.99

N/C(CSc1ncccc1C(F)(F)F)=N/OC(=O)Nc1cccc(Cl)c1
active: [26] 0.582 | [42] 0.819 | [52] 0.384 | [66] 0.845
inactive: [1] 1 | [2] 0.995 | [3] 0.969 | [4] 0.995 | [5] 0.995 | [6] 0.996 | [7] 0.988 | [8] 0.993 | [9] 0.996 | [10] 0.98 | [11] 0.877 | [12] 1 | [13] 0.987 | [14] 0.983 | [15] 0.857 | [16] 0.724 | [17] 0.82 | [18] 0.996 | [19] 0.992 | [20] 0.995 | [21] 0.946 | [22] 0.991 | [23] 0.881 | [24] 0.793 | [25] 0.836 | [27] 0.788 | [28] 0.946 | [29] 0.875 | [30] 0.995 | [31] 0.618 | [32] 0.967 | [33] 0.94 | [34] 0.989 | [35] 0.71 | [36] 0.841 | [37] 0.977 | [38] 0.897 | [39] 0.911 | [40] 0.987 | [41] 0.93 | [43] 0.926 | [44] 0.904 | [45] 0.837 | [46] 0.994 | [47] 0.916 | [48] 0.988 | [49] 1 | [50] 0.919 | [51] 0.986 | [53] 0.988 | [54] 0.997 | [55] 0.923 | [56] 0.994 | [57] 0.916 | [58] 0.931 | [59] 0.885 | [60] 0.749 | [61] 0.986 | [62] 0.836 | [63] 0.717 | [64] 0.78 | [65] 0.99 | [67] 0.988 | [68] 0.984 | [69] 0.974 | [70] 0.99 | [71] 0.991

N/C(CSc1ccc(Cl)cc1)=N/OC(=O)c1ccc(C(F)(F)F)cc1
inactive: [11] 0.798 | [12] 0.912 | [15] 0.798 | [16] 0.774 | [17] 0.853 | [20] 0.908 | [23] 0.816 | [24] 0.838 | [25] 0.805 | [27] 0.739 | [28] 0.788 | [29] 0.604 | [31] 0.7 | [32] 0.889 | [33] 0.826 | [35] 0.687 | [36] 0.651 | [37] 0.953 | [38] 0.826 | [39] 0.863 | [41] 0.859 | [43] 0.822 | [44] 0.761 | [45] 0.852 | [47] 0.836 | [50] 0.836 | [51] 0.9 | [52] 0.82 | [55] 0.786 | [57] 0.852 | [58] 0.803 | [59] 0.845 | [60] 0.791 | [62] 0.807 | [63] 0.811 | [64] 0.786
active: [1] 0.853 | [2] 0.895 | [3] 0.89 | [4] 0.889 | [5] 0.874 | [6] 0.893 | [7] 0.847 | [8] 0.867 | [9] 0.881 | [10] 0.886 | [13] 0.87 | [14] 0.867 | [18] 0.841 | [19] 0.853 | [21] 0.766 | [22] 0.86 | [26] 0.422 | [30] 0.876 | [34] 0.889 | [40] 0.885 | [42] 0.619 | [46] 0.866 | [48] 0.855 | [49] 0.892 | [53] 0.874 | [54] 0.872 | [56] 0.877 | [61] 0.9 | [65] 0.892 | [66] 0.647 | [67] 0.886 | [68] 0.875 | [69] 0.855 | [70] 0.862 | [71] 0.85
